# According to paper PMC6212790, “How bacterial xenogeneic silencer rok distinguishes foreign from self DNA in its resident genome”:
# Over roughly 33,000 sequences, “e-score” has its median near -0.037; the highest 2% begin near 0.34. For the sample, the highest values were picked, then their nearest neighbours and some sequences at random.
# Target: T1, GST-Rok (full length) (Bacillus subtilis subsp. subtilis str. …, UniProt O34857 1-191)
# T1 sequence: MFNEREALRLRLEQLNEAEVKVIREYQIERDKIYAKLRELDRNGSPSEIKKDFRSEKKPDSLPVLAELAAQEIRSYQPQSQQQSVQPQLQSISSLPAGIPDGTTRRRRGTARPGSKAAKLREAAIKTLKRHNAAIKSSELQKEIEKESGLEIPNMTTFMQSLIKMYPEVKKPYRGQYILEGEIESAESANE
# Experiment: protein binding microarray; Rok is a gene silencer of Bacillus subtilis; high values mean tight binding
# Conditions: protein: recombinant; tags: GST (pTH5325, pDEST15-Magic modified); dsDNA, one strand shown
# Outline: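 Each has a 25-mer constant primer and a 35-mer variable part from a de Bruijn sequence of order 10, covering every non-palindromic 8-mer at least 32 times (palindromic 16). Preference for each 8-mer is given as a rank-based, unitless enrichment score (E-score). Its range runs from 0.5 (most favored) to −0.5 (most disfavored).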
row,Sequence,binding signal
1,CAATATCA,0.183 E-score
2,AACCATGC,-0.0502 E-score
3,ATCTAATC,0.351 E-score
4,ATATACAC,0.339 E-score
5,AACTCAAT,0.296 E-score
6,CGCTGTGA,-0.0511 E-score
7,AGTAGCGA,0.181 E-score
8,GTTATACA,0.213 E-score
9,AAAATATC,0.275 E-score
10,ACTAATCG,0.0113 E-score
11,ACACGTGC,-0.0468 E-score
12,AACTATAG,0.331 E-score
13,ACTAATTA,0.438 E-score
14,ACATCATC,-0.0524 E-score
15,ATATAAAG,0.17 E-score
16,AGCTATAA,0.25 E-score
17,ACTACAAC,0.293 E-score
18,TATGGTCA,-0.0127 E-score
19,ACCGTCGA,0.0177 E-score
20,ATACATAA,0.316 E-score
21,CAAATGTA,0.289 E-score
22,GCAGTATA,0.275 E-score
23,ACTTACAG,-0.0639 E-score
24,CTACTATA,0.399 E-score
25,CCTAACGA,-0.117 E-score
26,GTATATTA,0.391 E-score

row,Sequence,binding signal
1,GTAATATA,0.391 E-score
2,AGTATCTA,0.343 E-score
3,CGTACTAC,0.339 E-score
4,GAACCTAC,0.15 E-score
5,AACTACAA,0.34 E-score
6,CACTCTCA,-0.109 E-score
7,ACGTCACA,-0.0872 E-score
8,ACAGAGGC,-0.125 E-score
9,AGTTGCGA,0.0582 E-score
10,TTATATAA,0.399 E-score
11,AATATTGT,0.34 E-score
12,CGGGCAGC,-0.142 E-score
13,GCTATATA,0.389 E-score
14,GAAGTCCC,-0.124 E-score
15,CATCTACC,0.291 E-score
16,ACATATAG,0.193 E-score
17,GCGGTAGA,0.337 E-score
18,GATGTACA,0.282 E-score
19,GGGAAGTA,0.17 E-score
20,AATAGATG,0.261 E-score
21,CGGTAAAA,0.278 E-score
22,CCGCGGCG,-0.19 E-score
23,GCAACTAC,0.308 E-score
24,TACAAATA,0.375 E-score
25,ATCTTTCG,0.109 E-score
26,GATATTTA,0.351 E-score

row,Sequence,binding signal
1,GTAAATTA,0.383 E-score
2,ATAGAAAC,0.288 E-score
3,ACCGGCAG,-0.0541 E-score
4,ATAGTAGA,0.346 E-score
5,CGAATATA,0.321 E-score
6,ATGTAGTG,0.211 E-score
7,TGGCGCAA,-0.0245 E-score
8,GCATCGAC,0.0744 E-score
9,AAAATACG,0.303 E-score
10,ATAGATAA,0.297 E-score
11,CCCAAACC,-0.181 E-score
12,AGACTACG,-0.152 E-score
13,AAATATCA,0.271 E-score
14,ATATAGCA,0.213 E-score
15,AGATTACG,0.17 E-score
16,AGTAGCTG,0.204 E-score
17,AAAACTAT,0.433 E-score
18,CTAATATA,0.349 E-score
19,ATGAATCC,0.0418 E-score
20,GCCTACTA,0.0988 E-score
21,CGTACTAA,0.217 E-score
22,GAAACCGA,-0.119 E-score
23,CCTAGGTA,0.0506 E-score
24,GAAATACA,0.184 E-score
25,AATGTATC,0.224 E-score
26,ACACACCG,0.0452 E-score

row,Sequence,binding signal
1,GAGTGAAA,-0.103 E-score
2,AACTTATC,0.134 E-score
3,ACGGTCTG,-0.0535 E-score
4,GTAATCTA,0.245 E-score
5,AATTAGTA,0.416 E-score
6,CTAACTAC,0.397 E-score
7,CCATAAAC,-0.00276 E-score
8,TGTAGTAA,0.349 E-score
9,AATTGGTA,0.339 E-score
10,AGTGATAA,0.145 E-score
11,GTCCGTCA,-0.0558 E-score
12,CGCCTATA,0.00134 E-score
13,AACCTCGC,-0.106 E-score
14,AATAGTTG,0.313 E-score
15,CATGGTAC,0.13 E-score
16,ATAACATA,0.365 E-score
17,AGCAAAAG,-0.151 E-score
18,TAATGGTA,0.387 E-score
19,ACGGTTGC,-0.00987 E-score
20,ATATATCA,0.398 E-score
21,CTAGAAAC,0.3 E-score
22,CCAGACGG,-0.108 E-score
23,AGTAGAAA,0.42 E-score
24,AACGTAGA,0.17 E-score
25,ATATTTTC,0.326 E-score
26,CAACTGTG,-0.0366 E-score

row,Sequence,binding signal
1,GGTAATAA,0.313 E-score
2,CTAAGCAG,-0.152 E-score
3,CTCTAGCA,-0.115 E-score
4,AATATGCA,0.304 E-score
5,AGCTGCCT,-0.125 E-score
6,ACATATAA,0.329 E-score
7,ATACATAC,0.372 E-score
8,ATTAACCG,0.0492 E-score
9,CGGACTTC,-0.0622 E-score
10,GTTTGTAA,0.172 E-score
11,AGTGATAG,0.377 E-score
12,TACCGGTA,0.37 E-score
13,TACGACCA,-0.0634 E-score
14,ACCTATGA,0.118 E-score
15,CTAGTTAC,0.418 E-score
16,AAGGTAGT,0.354 E-score
17,AGAAATTC,0.228 E-score
18,TCTAGTAA,0.351 E-score
19,ATAGAAGC,0.307 E-score
20,CCTAAACC,-0.152 E-score
21,AAGTAGAA,0.305 E-score
22,ATCTATCA,0.409 E-score
23,AAGTGGAG,-0.191 E-score
24,GTATAAGA,0.199 E-score
25,GCTAGACA,0.0674 E-score
26,GACGTAGC,0.0184 E-score

row,Sequence,binding signal
1,ACCTAAAA,0.306 E-score
2,CGAAATTA,0.269 E-score
3,GAATAATA,0.271 E-score
4,AGGTAGAT,0.359 E-score
5,ATATACAT,0.302 E-score
6,GATTTCGA,0.183 E-score
7,TATACATA,0.37 E-score
8,GACATATA,0.277 E-score
9,GAGGTAGA,0.296 E-score
10,CGTGACCA,-0.0921 E-score
11,AGCCCTAT,-0.0484 E-score
12,AGATAAGG,0.0533 E-score
13,CTGGCAGA,-0.0653 E-score
14,ATGTTGTA,0.223 E-score
15,GAACTATA,0.289 E-score
16,CAACTAGC,0.203 E-score
17,CAAACAAC,0.00627 E-score
18,CCGGCAGC,-0.14 E-score
19,ACAGCTCT,-0.118 E-score
20,ATGGCTTG,-0.172 E-score
21,AAATAGGC,0.00361 E-score
22,ACTAGATG,0.339 E-score
23,AAAACTAG,0.334 E-score
24,AATTCGTA,0.263 E-score
25,CGTAAGGC,-0.174 E-score
26,CGAACCCG,-0.099 E-score

row,Sequence,binding signal
1,CCTAACAG,0.0291 E-score
2,ACAAATAT,0.402 E-score
3,ACATAGAC,0.0568 E-score
4,GGTAGTCA,0.125 E-score
5,AAATATGC,0.223 E-score
6,TGATAAAA,0.27 E-score
7,AAGTAGAG,0.104 E-score
8,TGTTAACA,0.207 E-score
9,AAGGAATC,-0.0168 E-score
10,TAGTTACA,0.349 E-score
11,CCTCACCG,-0.0671 E-score
12,CAATATTA,0.254 E-score
13,ATTTACAC,0.23 E-score
14,CGGTAATC,-0.0198 E-score
15,ATTTACTG,0.287 E-score
16,CTCTATTA,0.0982 E-score
17,TAAGCCGA,-0.0712 E-score
18,AATTTAAG,0.18 E-score
19,AAAGCCTG,-0.18 E-score
20,ACATCGAT,0.166 E-score
